Test results reported in PubChem BioAssay (NCATS).
Records with an inconclusive call do not appear. More than one record can exist for a structure, and the calls need not agree. The source made the active and inactive calls. Calls follow the shape of the dose curve; as a rule, active = well fitted inhibition curve with a large enough effect; inconclusive = small, poorly fitted or top-dose-only effect; inactive = no such curve, though single readings can be large or run the other way.

Biological target: Cytochrome P450 2C19 (Homo sapiens) (UniProt P33261)
Assay: qHTS Assay for Inhibitors and Substrates of Cytochrome P450 2C19 (AID 899); also: nearly all actives have a fitted effect of over 60% in size
Settings: recombinant CYP2C19, luciferin-H EGE luminescence; series mostly up to 57.1 µM; activity, negative = inhibition: at the top concentration
Procedure: NIH Molecular Libraries Screening Centers Network [MLSCN]
NIH Chemical Genomics Center [NCGC]
The P450 gene superfamily is involved in the metabolism and clearance of xenobiotics. This assay used human CYP2C19 to measure the hydroxylation of ethylene glycol ester of 6' deoxyluciferin (Luciferin-H EGE; […]) to luciferin. The luciferin is then measured by luminescence after the addition of a luciferase detection reagent. Luciferin-H EGE concentration in the assay was equal to its KM for CYP2C19. Inhibitors and some substrates limit the production of luciferin, and decrease measured luminescence.
NCGC Assay Protocol Summary:
Two uL of enzyme and substrate mix (final concentrations: 5nM CYP2C19, 10uM Luciferin-H EGE, 50mM KPO4) were dispensed into a white, solid bottom 1536-well microtiter plate. 23nL of compound was transferred by a pin tool. The plate was incubated at 37C for 10 min. Two uL of an NADPH regeneration solution (Promega supplied reagent) was dispensed and the reaction was allowed to continue for 60 min at 37C. Then the reaction was stopped by reconstituted luciferin detection buffer. After another 20 min of incubation the plate was read on the ViewLux (Perkin Elmer) at 60 sec exposure and 2x2 binning. This protocol was carried out with Promega-Glo reagents and further information can be found at http://www.promega.com/tbs/tb325/tb325.pdf. Data were normalized to the to AC100 inhibition (57uM ketoconazole).
Keywords: P450, CYP2C19, Luciferase, MLSMR, MLSCN, NIH Roadmap, qHTS, NCGC
% is scaled to controls: 0 for no effect and ±100 for the full control effect; potency is read from the fitted curve at half-maximal effect.

Chain of Cytochrome P450 2C19 (Homo sapiens) (P33261 whole entry, looked up): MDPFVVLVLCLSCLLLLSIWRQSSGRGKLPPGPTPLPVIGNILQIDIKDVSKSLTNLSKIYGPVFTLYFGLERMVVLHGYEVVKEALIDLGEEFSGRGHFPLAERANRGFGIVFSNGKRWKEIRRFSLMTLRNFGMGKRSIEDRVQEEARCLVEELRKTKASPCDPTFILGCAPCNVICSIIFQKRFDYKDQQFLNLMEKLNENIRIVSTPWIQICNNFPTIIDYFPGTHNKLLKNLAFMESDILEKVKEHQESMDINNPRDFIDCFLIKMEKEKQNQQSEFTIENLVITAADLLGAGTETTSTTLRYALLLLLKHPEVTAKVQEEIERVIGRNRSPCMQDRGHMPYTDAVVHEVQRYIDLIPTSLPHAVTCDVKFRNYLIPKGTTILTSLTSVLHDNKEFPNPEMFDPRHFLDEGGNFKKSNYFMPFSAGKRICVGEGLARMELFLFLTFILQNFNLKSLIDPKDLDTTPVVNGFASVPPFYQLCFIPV

| SMILES | Potency | activity, negative = inhibition |
| --- | --- | --- |
| COCC(=O)N1CCC2(CC1)CN(C(=O)Nc1ccccc1)C2 | 5.01 µM (active) | – |
| Cc1noc(C)c1-c1nc(Nc2ccc(F)cc2)c2ccccc2n1 | 3.16 µM (active) | – |
| COc1cccc(-c2cncnc2NCc2ccc(OC)cc2OC)c1 | 1.26 µM (active) | – |
| COc1ccccc1CCn1c(=O)c(-c2ccc(Cl)cc2)nc2cncnc21 | 0.398 µM (active) | – |
| COc1ccc(CNc2ccnc(-c3cccnc3)n2)c(OC)c1 | 2 µM (active) | – |
| O=S(=O)(c1ccccc1)N1CCC2(CCCN(Cc3nccs3)C2)CC1 | – | 54.7% (inactive) |
| CN1C(=O)CC[C@@H]1c1cccnc1 | – | 17.4% (inactive) |
| c1ccc(CNc2ccnc(-c3cccnc3)n2)cc1 | 2.51 µM (active) | – |
| Cc1cccc(CNc2ccnc(-c3ccccc3Cl)n2)c1 | 1.26 µM (active) | – |
| O=c1c(-c2cccc(F)c2)nc2cncnc2n1Cc1ccccc1Cl | 0.794 µM (active) | – |
| N#Cc1cccc(-c2cc(-n3ccnc3)ncn2)c1 | 0.158 µM (active) | – |
| CN(C)c1ccc(-c2cncnc2Nc2ccc(F)cc2)cc1 | 0.794 µM (active) | – |
| Cc1c(CC(C)(C)C(=O)O)n(Cc2ccc(Cl)cc2)c2ccc(F)cc12 | 316 nM (active) and inactive | – |
| COc1ccc2[nH]cc(CCNc3ncnc4ccc(-c5c(C)noc5C)cc34)c2c1 | 3.98 µM (active) | – |
| O=C(c1ccncc1)N1CCC2(CCN(Cc3ccccc3)CC2)CC1 | – | 44.2% (inactive) |
| COC(=O)N1CCC2(CCCN(c3ccncc3)C2)CC1 | – | 50.3% (inactive) |
| Cc1cccc(CNc2nc(-c3cccc(NS(C)(=O)=O)c3)nc3ccccc23)c1 | 2.51 µM (active) | – |
| COc1ncc2nc(CCc3ccccc3)c(=O)n(CCc3ccccc3)c2n1 | 7.94 µM (active) | – |
| Cc1ccccc1-c1ccc2ncnc(NCc3cccnc3)c2c1 | 1.58 µM (active) | – |
| CN(C)c1ccc(-c2cncnc2-n2ccnc2)cc1 | 3.98 µM (active) | – |

| SMILES | Potency | activity, negative = inhibition |
| --- | --- | --- |
| CO/N=C(\C(=O)N[C@@H]1C(=O)N2C(C(=O)O)=C(COC(C)=O)CS[C@@H]12)c1csc(N)n1 | – | 57.5% (inactive) |
| O=c1c(-c2cccs2)nc2cnc(N3CCNCC3)nc2n1Cc1cccs1 | 5.01 µM (active) | – |
| CN(C)c1ccc(-c2cncnc2NCc2cccnc2)cc1 | 0.0316 µM (active) | – |
| N#Cc1cccc(-c2nccc(-n3ccnc3)n2)c1 | 7.94 µM (active) | – |
| COc1cccc(-c2cc(NCc3ccc(OC)cc3OC)ncn2)c1 | 5.01 µM (active) | – |
| O=c1c(-c2cccs2)nc2cncnc2n1-c1ccccc1 | 6.31 µM (active) | – |
| O=C(c1cc(C(F)(F)F)cc(C(F)(F)F)c1)N1CCC2(CC1)CN(c1ncccn1)C2 | – | 67.7% (inactive) |
| Cn1cc(-c2nc3cnc(N4CCNCC4)nc3n(Cc3ccc(F)cc3)c2=O)c2ccccc21 | 7.94 µM (active) | – |
| CN(Cc1ccco1)c1ccnc(-c2cccnc2)n1 | 6.31 µM (active) | – |
| CN(C)c1ccc(-c2cncnc2NCc2ccccc2)cc1 | 0.398 µM (active) | – |
| O=S(=O)(c1ccccc1)N1CCC[C@@]2(CCN(Cc3nccs3)C2)C1 | 7.94 µM (active) | – |
| COc1ccccc1CNc1ncnc2ccc(-c3ccccc3OC)cc12 | 3.16 µM (active) | – |
| C[C@@]12CCC(=O)C=C1CC[C@H]1[C@H]3CC[C@](O)(C(=O)CO)[C@]3(C)CC(=O)[C@@H]12 | – | -24.1% (inactive) |
| C[N+]1(C)CCC[C@@H](OC(=O)C(O)(c2ccccc2)c2ccccc2)C1 | – | 50.8% [at 25.6 µM] (inactive) |
| CNc1nc(-c2ccccc2OC)nc2ccccc12 | – | 12.3% (inactive) |
| FC(F)(F)c1ccccc1-c1ccc2ncnc(NCc3cccs3)c2c1 | 3.16 µM (active) | – |
| COc1cc(/C=C\c2ccc(OC)cc2OC)cc(OC)c1 | – | 51.3% (inactive) |
| COc1cccc(-c2nc(NCc3cccs3)c3ccccc3n2)c1 | 3.16 µM (active) | – |
| COc1ccc2[nH]cc(CCNc3cc(-c4ccoc4)ncn3)c2c1 | 5.01 µM (active) | – |
| CC[C@@]12CCCN3CCc4c(n(c5ccccc45)[C@](O)(C(=O)OC)C1)[C@H]32 | – | -8.11% (inactive) |
